# Assay results from the supplement of paper PMC10849652.
# Targets with a hit are over-represented here; the source holds about 7,900 in all. About 0.6% of all pairs of compound and target were hits. Values without a mark were called inactive.
# Columns and labels:
# Experiment in all cases: log2 fold change, soluble protein after heating vs DMSO (PISA); higher = thermal stabilisation; K562 cells, 10 uM, 30 min; active = over 0.2 and 3.5 SD of the protein, either way, in both replicates (recomputed)
# erlotinib = compound: C#Cc1cccc(Nc2ncnc3cc(OCCOC)c(OCCOC)cc23)c1 [erlotinib]
# Summary of the method: (§1)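 Values are thermal stability changes relative to control samples and are taken from duplicates. They are stated as log2 fold changes. Before quantification by TMTpro 16plex LC-MS/MS with equalised channel sums, K562 cells at 2×10^6 cells/mL were treated with 10 μM compound for 30 min, heated in aliquots for 3 min across 48°C-58°C, pooled, extracted in PBS with 0.5% NP-40 at 4°C, and centrifuged at 21,000xg for 90 min to give the soluble supernatant.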
# [1] = compound: C/C(=N\NC(=O)C1=CC(=CC=C1)S(=O)(=O)N2CCOCC2)/C3=C(C=CC(=C3)Cl)O
# Summary of the method: as §1
# [2] = compound: C1=CC(=C(C=C1Cl)C2=NC3=NC=CN=C3C(=N2)NC4=CC=NC=C4)F
# Summary of the method: as §1
# [3] = compound: C1=CC(=CC=C1C2=NC3=C(N2)C=C(C=C3)C(=O)N)OC4=CC=C(C=C4)Cl
# Summary of the method: as §1
# [4] = compound: C1=CC2=C(C=CC(=C2)/C=C\3/C(=O)NC(=NCC4=CC=CS4)S3)N=C1
# Summary of the method: as §1
# [5] = compound: C1=CC2=NC=CN=C2C=C1/C=C/3\C(=O)NC(=O)S3
# Summary of the method: as §1
# [6] = compound: C1=CC=C(C=C1)C2=NC(=C(N2)C3=CC=NC=C3)C4=CC(=C(C=C4)Cl)O
# Summary of the method: as §1
# [7] = compound: C1=CC=C2C(=C1)C3=NNC4=CC=CC(=C43)C2=O
# Summary of the method: as §1
# [8] = compound: C1CCN(C1)C(=O)NC2=CC=CC(=C2)NC3=NC=C(C(=N3)NCCC4=CN=CN4)Br
# Summary of the method: as §1
# [9] = compound: C1CN(CCC1(CC2=CC=C(C=C2)Cl)N)C3=NC=NC4=C3C=CN4
# Summary of the method: as §1
# IRAK-1-4 Inhibitor I = compound: C1COCCN1CCN2C3=CC=CC=C3N=C2NC(=O)C4=CC(=CC=C4)[N+](=O)[O-] [IRAK-1-4 Inhibitor I]
# Summary of the method: as §1
# [10] = compound: CC(=O)c1cnc2ccc(-c3cc(Cl)c(O)c(Cl)c3)nc2c1N[C@H]1CC[C@H](CN(C)C)CC1
# Summary of the method: as §1
# ralimetinib = compound: CC(C)(C)Cn1c(N)nc2ccc(-c3[nH]c(C(C)(C)C)nc3-c3ccc(F)cc3)nc21 [ralimetinib]
# Summary of the method: as §1
# [11] = compound: CC(C)(O)CC(=O)NCCn1ccc2ncnc(Nc3ccc(Oc4cccc(C(F)(F)F)c4)c(Cl)c3)c21
# Summary of the method: as §1
# [12] = compound: CC(C)C1=C2N=C(C=C(N2N=C1)NCC3=CC=CC=C3)NCCCCCCN
# Summary of the method: as §1
# [13] = compound: CC(C)C[C@@H](C=O)NC(=O)[C@H](CC(C)C)NC(=O)[C@H](CC(C)C)NC(=O)OCc1ccccc1
# Summary of the method: as §1
# pinometostat = compound: CC(C)N(C[C@H]1O[C@@H](n2cnc3c(N)ncnc32)[C@H](O)[C@@H]1O)[C@H]1C[C@@H](CCc2nc3cc(C(C)(C)C)ccc3[nH]2)C1 [pinometostat]
# Summary of the method: as §1
# [14] = compound: CC1=C(C(CC(=O)N1)C2=CC=C(C=C2)C(F)(F)F)C(=O)NC3=C(C=C4C(=C3)C=NN4)F
# Summary of the method: as §1
# [15] = compound: CC1=C(C2=C(C=C1)C(=O)C3=CC=CC=C3N2CCCN)C
# Summary of the method: as §1
# ibrutinib = compound: C=CC(=O)N1CCC[C@@H](n2nc(-c3ccc(Oc4ccccc4)cc3)c3c(N)ncnc32)C1 [ibrutinib]
# Summary of the method: as §1
# Chain of UniProt O43529 (O43529 whole entry, looked up): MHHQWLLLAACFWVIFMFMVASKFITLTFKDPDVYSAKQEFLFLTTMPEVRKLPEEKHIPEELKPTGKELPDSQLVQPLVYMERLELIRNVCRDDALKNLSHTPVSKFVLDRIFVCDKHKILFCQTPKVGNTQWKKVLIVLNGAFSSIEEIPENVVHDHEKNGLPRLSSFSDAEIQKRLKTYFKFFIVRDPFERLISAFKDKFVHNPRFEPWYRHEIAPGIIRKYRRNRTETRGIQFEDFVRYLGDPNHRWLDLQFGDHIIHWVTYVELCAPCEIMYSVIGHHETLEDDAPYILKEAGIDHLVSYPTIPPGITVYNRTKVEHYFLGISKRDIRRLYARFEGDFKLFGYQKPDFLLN
# Chain of UniProt P46108 (P46108 whole entry, looked up): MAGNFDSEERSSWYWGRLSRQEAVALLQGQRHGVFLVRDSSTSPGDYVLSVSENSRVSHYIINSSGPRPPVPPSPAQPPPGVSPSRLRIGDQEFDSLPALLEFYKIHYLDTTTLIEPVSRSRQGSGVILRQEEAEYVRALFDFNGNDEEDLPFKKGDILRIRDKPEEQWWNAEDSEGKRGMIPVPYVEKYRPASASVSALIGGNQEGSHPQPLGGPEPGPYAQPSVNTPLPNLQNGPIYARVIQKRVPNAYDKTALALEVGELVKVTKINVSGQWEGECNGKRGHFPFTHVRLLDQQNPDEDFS
# Chain of UniProt A6NHX0 (A6NHX0 whole entry, looked up): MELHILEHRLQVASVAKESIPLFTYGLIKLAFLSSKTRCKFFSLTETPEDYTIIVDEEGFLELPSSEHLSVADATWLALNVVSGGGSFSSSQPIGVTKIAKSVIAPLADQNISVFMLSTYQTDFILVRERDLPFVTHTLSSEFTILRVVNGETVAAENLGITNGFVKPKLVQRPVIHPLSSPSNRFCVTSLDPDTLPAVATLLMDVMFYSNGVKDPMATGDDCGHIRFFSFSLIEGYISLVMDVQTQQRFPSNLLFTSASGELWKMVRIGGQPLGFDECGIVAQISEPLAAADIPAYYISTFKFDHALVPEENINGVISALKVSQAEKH
# Chain of UniProt O75122 (O75122 whole entry, looked up): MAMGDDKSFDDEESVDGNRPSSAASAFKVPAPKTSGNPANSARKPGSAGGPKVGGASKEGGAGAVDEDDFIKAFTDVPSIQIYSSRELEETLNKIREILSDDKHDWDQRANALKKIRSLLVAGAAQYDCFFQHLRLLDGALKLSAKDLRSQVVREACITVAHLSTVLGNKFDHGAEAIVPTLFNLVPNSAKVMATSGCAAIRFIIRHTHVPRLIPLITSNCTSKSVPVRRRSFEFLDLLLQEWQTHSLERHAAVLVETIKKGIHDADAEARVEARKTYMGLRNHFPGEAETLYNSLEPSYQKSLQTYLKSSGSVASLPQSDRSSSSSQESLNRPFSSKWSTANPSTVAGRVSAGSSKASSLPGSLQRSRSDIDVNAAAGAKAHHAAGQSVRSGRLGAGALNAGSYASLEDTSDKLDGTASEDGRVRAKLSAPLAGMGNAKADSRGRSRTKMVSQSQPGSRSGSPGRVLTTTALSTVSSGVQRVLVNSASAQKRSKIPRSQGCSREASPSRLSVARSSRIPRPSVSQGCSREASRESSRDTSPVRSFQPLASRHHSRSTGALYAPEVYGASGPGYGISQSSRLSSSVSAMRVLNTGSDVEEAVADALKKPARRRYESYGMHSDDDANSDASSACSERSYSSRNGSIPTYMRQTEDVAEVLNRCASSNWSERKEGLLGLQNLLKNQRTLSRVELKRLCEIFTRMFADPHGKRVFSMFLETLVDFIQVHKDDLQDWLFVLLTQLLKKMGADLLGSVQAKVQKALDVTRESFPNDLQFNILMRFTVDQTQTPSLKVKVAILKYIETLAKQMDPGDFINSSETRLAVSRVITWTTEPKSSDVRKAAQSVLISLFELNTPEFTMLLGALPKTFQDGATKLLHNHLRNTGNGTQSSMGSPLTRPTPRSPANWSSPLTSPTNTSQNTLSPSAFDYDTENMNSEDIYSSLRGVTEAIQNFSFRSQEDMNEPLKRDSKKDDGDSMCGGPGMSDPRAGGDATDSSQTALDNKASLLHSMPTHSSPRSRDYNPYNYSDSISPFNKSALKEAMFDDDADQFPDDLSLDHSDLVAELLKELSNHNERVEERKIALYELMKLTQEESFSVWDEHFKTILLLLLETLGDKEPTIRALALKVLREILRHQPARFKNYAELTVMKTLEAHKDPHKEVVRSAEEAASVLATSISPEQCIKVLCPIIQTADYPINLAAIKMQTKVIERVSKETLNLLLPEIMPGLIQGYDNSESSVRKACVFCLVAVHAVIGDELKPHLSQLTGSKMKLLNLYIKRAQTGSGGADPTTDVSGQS
# Chain of UniProt Q96GQ5 (Q96GQ5 whole entry, looked up): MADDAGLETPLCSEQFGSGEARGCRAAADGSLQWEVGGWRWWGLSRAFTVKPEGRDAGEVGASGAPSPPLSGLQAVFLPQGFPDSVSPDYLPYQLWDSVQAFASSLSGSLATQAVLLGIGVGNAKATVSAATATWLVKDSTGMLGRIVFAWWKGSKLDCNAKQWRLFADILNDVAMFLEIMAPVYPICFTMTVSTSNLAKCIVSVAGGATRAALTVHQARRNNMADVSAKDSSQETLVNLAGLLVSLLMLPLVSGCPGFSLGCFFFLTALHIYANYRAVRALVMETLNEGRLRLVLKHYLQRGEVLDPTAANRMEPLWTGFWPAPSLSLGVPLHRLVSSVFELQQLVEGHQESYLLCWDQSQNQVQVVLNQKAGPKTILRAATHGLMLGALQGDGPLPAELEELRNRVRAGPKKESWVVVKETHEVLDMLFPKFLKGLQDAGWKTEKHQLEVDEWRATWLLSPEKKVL
# Chain of UniProt P51790 (P51790 whole entry, looked up): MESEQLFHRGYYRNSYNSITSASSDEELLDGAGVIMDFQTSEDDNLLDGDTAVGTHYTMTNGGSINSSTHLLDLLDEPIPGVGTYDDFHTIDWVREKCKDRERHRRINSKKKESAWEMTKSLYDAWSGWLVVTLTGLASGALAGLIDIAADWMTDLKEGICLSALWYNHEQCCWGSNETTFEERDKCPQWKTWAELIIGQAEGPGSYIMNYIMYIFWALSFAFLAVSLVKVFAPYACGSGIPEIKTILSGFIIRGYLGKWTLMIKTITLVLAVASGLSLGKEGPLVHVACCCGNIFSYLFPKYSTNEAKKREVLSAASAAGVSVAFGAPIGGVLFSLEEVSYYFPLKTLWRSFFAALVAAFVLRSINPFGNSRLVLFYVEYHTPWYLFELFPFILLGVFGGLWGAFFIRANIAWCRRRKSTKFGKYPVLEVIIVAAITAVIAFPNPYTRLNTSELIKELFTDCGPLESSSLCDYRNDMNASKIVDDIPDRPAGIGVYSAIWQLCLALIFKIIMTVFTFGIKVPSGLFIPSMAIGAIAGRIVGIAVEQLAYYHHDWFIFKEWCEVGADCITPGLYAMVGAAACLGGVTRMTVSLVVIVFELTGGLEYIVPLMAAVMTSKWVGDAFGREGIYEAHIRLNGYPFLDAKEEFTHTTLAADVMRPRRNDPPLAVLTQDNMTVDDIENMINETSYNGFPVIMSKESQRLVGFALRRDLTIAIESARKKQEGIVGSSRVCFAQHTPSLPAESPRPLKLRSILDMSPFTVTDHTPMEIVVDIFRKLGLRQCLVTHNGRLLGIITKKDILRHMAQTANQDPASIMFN
# Chain of UniProt Q99653 (Q99653 whole entry, looked up): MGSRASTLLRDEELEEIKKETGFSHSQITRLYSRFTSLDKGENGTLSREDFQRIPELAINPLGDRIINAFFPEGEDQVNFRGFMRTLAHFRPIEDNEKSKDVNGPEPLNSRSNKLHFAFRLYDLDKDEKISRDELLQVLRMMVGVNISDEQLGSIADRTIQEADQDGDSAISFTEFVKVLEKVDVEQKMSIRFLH
# Chain of UniProt P05937 (P05937 whole entry, looked up): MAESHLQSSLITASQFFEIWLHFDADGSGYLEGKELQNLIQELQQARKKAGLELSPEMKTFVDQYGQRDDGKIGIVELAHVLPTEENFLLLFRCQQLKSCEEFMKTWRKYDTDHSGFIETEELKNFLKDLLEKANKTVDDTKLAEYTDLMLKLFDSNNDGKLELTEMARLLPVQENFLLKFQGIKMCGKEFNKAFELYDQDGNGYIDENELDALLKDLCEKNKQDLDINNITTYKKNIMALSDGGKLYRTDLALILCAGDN
# Chain of UniProt O76031 (O76031 whole entry, looked up): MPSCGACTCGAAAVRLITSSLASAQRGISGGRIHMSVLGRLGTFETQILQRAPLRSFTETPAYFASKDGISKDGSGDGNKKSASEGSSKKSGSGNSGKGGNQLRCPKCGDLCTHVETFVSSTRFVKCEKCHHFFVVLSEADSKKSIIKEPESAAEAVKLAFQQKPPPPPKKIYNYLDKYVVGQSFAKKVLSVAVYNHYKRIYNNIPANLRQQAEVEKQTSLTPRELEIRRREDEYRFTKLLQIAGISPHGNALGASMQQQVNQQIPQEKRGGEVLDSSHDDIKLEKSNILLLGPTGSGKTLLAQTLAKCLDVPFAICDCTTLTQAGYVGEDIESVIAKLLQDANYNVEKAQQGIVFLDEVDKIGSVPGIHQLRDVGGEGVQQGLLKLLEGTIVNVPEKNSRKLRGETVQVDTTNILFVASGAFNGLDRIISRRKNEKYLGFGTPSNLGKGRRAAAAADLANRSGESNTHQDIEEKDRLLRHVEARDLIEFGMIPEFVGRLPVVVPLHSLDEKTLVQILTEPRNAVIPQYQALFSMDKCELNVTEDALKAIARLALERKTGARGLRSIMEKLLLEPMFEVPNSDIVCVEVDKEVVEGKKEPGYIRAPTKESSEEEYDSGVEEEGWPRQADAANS
Target,log2 fold change (erlotinib),log2 fold change [1],log2 fold change [2],log2 fold change [3],log2 fold change [4],log2 fold change [5],log2 fold change [6],log2 fold change [7],log2 fold change [8],log2 fold change [9],log2 fold change (IRAK-1-4 Inhibitor I),log2 fold change [10],log2 fold change (ralimetinib),log2 fold change [11],log2 fold change [12],log2 fold change [13],log2 fold change (pinometostat),log2 fold change [14],log2 fold change [15],log2 fold change (ibrutinib)
CLCN3 isoform 2 (UniProt P51790),0.008,0.089,0.059,0.044,0.024,-0.002,0.025,-0.017,-0.012,0.033,0.005,-0.008,0.026,-0.043,-0.049,-0.066,-0.043,-0.012,0.051,–
CLPX (UniProt O76031),-0.062,0.056,0.01,0.004,-0.009,0.036,-0.008,-0.034,-0.03,-0.003,0.002,0.006,-0.03,-0.02,0.048,-0.055,-0.026,0.004,0.012,–
CHST10 (UniProt O43529),0.013,-0.168,-0.144,-0.058,-0.111,0.03,0.067,0.101,0.008,0.06,0.056,-0.135,0.059,0.042,-0.435 (active),-0.003,0.082,0.025,0.036,-0.062
C16orf58 (UniProt Q96GQ5),0.033,0.01,0.051,0.023,0.061,0.042,-0.001,-0.021,0.006,0.036,0.031,0.01,-0.017,-0.045,-0.199,0.001,0.005,0.001,0.045,-0.022
CRK (UniProt P46108),-0.022,0.035,-0.002,-0.012,-0.011,0.03,-0.076,0.049,0.016,0.001,-0.046,-0.887 (active),-0.013,-0.007,-0.003,0.032,-0.037,-0.011,0.07,-0.097
CASTOR2 (UniProt A6NHX0),-0.026,0.117,0.013,0.018,-0.031,0.017,0.029,-0.017,-0.065,-0.002,0.078,0.008,-0.006,0.016,0.031,0.046,-0.013,-0.004,0.019,0.046
CALB1 (UniProt P05937),-0.011,-0.001,0.067,0.032,-0.033,0.055,-0.01,0.027,0.019,-0.026,0.016,0.017,-0.078,-0.052,-0.245 (active),-0.017,-0.043,0.055,-0.148,-0.033
CLASP2 isoform 3 (UniProt O75122),0.014,0.136,0.066,0.032,0.081,-0.013,-0.01,0.006,-0.063,0.041,-0.047,-0.297 (active),0.009,-0.056,-0.036,0.046,0.018,0.023,0.046,–
CHP1 (UniProt Q99653),-0.022,0.024,0.097,0.012,-0.056,0.008,0.287 (active),0.006,-0.07,0.091,0.091,0.001,0.145,-0.017,0.017,-0.061,-0.02,-0.017,-0.047,-0.024
